Source: PubChem BioAssay
CTSL1 counter: Fasciola hepatica cathepsin L1 inhibitors, primary screen, counter-screen for PFM18AAP inhibitor project, biochemical, QFRET, fluorogenic peptide substrate | recombinant F. hepatica cathepsin L1, Z-Leu-Arg-MCA fluorescence | inhibition, % at 5.96 µM | 0.49% of 300,000 active;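 active = inhibition above the mean of all tested compounds plus 3 SD, set per screening campaign, cut at about 17% in these data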;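 note: 0% = plate median of test compound wells and 100% = 1 µM Z-Phe-Ala-diazomethylketone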
HDAC3 inhib: HDAC3 deacetylase inhibitors, primary screen, biochemical, fluorescence, cell-free homogeneous. Histone deacetylase 3 (Homo sapiens), O15379. recombinant HDAC3, fluorogenic peptide/trypsin coupled. inhibition, % at 8.3 µM. 0.15% of 320,000 active; in the data active = inhibition above about 26%, passing the limit was not always enough
HTR2A ag: mouse Htr2a agonists via beta-arrestin recruitment, primary screen, cell-based, luminescence. CHO-K1 mHTR2A beta-arrestin complementation; percent of 30 µM serotonin response. 5-hydroxytryptamine receptor 2A (Mus musculus), P35363. 0.66% of 360,000 active. activation, % at 7.6 µM;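 active = activation above a run cutoff, the mean activation of all tested compounds plus 3 SD, cut at about 14% in these data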;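 note: 0% = plate median of compound wells and 100% = 30 µM serotonin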
LANA-H2A inh: blockers of LANA interaction with H2A/H2B – biochemical, FP readout, HTS, primary screen; cell-free LANA-H2A/H2B peptide, fluorescence polarization; inhibition, % (concentration not given with the values); 0.6% of 320,000 active; AID 2629, 2010; in the data active = inhibition mostly above about 10%, no sharp cut-off; inactive = mostly below about 6.7%
Target sequence (Q9QR71 whole entry, looked up): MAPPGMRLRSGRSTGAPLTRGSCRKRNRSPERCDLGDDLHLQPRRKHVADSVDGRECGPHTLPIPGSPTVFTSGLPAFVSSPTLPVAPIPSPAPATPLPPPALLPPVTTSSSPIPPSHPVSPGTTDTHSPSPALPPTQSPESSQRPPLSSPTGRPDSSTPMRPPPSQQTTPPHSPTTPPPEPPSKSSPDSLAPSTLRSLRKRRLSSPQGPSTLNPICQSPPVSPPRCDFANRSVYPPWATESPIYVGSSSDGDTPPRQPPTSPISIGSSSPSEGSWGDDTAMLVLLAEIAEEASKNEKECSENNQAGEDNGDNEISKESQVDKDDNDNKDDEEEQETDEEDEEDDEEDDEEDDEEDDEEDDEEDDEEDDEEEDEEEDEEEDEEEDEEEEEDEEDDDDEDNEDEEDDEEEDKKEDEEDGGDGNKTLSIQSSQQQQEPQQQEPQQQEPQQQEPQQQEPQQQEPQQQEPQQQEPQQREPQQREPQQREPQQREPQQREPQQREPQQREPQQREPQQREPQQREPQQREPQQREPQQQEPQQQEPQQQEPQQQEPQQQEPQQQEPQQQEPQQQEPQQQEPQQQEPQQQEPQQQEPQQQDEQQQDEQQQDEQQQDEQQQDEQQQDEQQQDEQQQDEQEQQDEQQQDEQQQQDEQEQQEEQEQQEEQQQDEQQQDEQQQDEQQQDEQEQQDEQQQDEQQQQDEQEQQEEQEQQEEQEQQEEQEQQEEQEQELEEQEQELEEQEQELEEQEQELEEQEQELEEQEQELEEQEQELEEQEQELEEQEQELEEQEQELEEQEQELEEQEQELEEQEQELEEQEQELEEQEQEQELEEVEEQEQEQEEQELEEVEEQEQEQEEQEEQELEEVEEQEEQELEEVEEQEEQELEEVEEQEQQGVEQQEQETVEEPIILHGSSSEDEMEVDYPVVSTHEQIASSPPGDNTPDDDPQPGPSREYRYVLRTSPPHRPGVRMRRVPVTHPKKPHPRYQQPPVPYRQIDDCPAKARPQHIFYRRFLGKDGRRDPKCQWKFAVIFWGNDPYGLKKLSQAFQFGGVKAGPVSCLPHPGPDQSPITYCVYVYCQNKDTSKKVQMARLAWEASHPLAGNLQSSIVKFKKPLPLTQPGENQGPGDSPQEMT
MOR ag counter: OPRM1 agonists via beta-arrestin recruitment, confirmation, counter-screen for mouse HTR2A agonist project, cell-based, luminescence, single concentration; 5.3% of 2,300 active; shares compounds with HTR2A ag; activation, % at 9.3 µM; U2OS OPRM1 beta-arrestin PathHunter; DMSO 0%, DAMGO 9.3 µM 100%;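 active = mean activation above the mean of DMSO-only wells plus 3 SD, cut at about 0.5% in these data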
m5-HT2A ag conf: mouse HTR2A agonists, beta-arrestin recruitment, confirmation, cell-based, luminescence, CHO-K1 PathHunter, triplicate | shares compounds with HTR2A ag | DMSO 0%, 30 µM serotonin 100% | activation, % at 7.6 µM | 19% of 2,300 active;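 active = mean activation across triplicates above the hit threshold derived in the original primary screen, cut at about 15% in these data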
Starred values were filed as active, the others as inactive. Sampled rows, rich in hits. Any-hit rate of the full collection: about 1.7%.

Screening COc1ccc(/C=C/C(=O)Nc2nonc2NC(C)=O)cc1 returned CTSL1 counter 3.7, HDAC3 inhib 4.6, HTR2A ag 25.1*, LANA-H2A inh -0.8, MOR ag counter -0.6 and m5-HT2A ag conf -3.0.
`CC1=C(C)CC(C(=O)NCc2ccccc2F)C(C(=O)O)C1` (configuration not stated) gave CTSL1 counter -1.5, HDAC3 inhib 1.7, HTR2A ag -2.5 and LANA-H2A inh 0.1.
`Cc1cccc(C2CN(C)CCc3c2cc(O)c(O)c3Cl)c1` (configuration not stated) gave CTSL1 counter -1.3, HDAC3 inhib -6.0, HTR2A ag 21.7*, LANA-H2A inh -17.7, MOR ag counter -0.4 and m5-HT2A ag conf 34.0*.
`COc1ccccc1NS(=O)(=O)c1cccc(C(=O)N2CC(C)OC(C)C2)c1` (configuration not stated) gave CTSL1 counter -3.8, HDAC3 inhib -2.5, HTR2A ag -1.0 and LANA-H2A inh -2.0.
`Cc1ccc(S(=O)(=O)N2CCCCC2)cc1NC(=O)c1cnccn1` gave HTR2A ag -2.0.
CCn1c(=O)cc(SCC(=O)NCCCN2CCN(c3ccccc3F)CC2)c2ccccc21 was read as CTSL1 counter -0.7, HDAC3 inhib 0.9, HTR2A ag 28.2*, LANA-H2A inh 4.8, MOR ag counter 0.0 and m5-HT2A ag conf 77.7*.
For CCc1ccc(N(CC(=O)NC2CCCCC2)C(=O)CNC(=O)c2ccco2)cc1 the results were CTSL1 counter -3.2, HDAC3 inhib 6.2, HTR2A ag -3.2 and LANA-H2A inh -8.5.
Screening O=C(Nc1oc2ccccc2c(=O)c1-c1ccc2c(c1)OCO2)c1ccco1 returned HTR2A ag 14.5*, MOR ag counter -0.7 and m5-HT2A ag conf -4.5.
Screening Cc1cccc(C)c1OCC(=O)Nc1ccccc1C(=O)N1CCOCC1 returned CTSL1 counter 1.7, HDAC3 inhib 5.4, HTR2A ag 25.0*, LANA-H2A inh 3.6, MOR ag counter -0.6 and m5-HT2A ag conf 0.9.
`C#CCN(C[C@H]1[C@H](OC(=O)NCCCCCC)[C@H](OC(=O)NCCCCCC)C[C@H]2C(=O)N(c3ccccc3)C(=O)[C@@H]12)S(=O)(=O)c1ccc(C)cc1` gave HTR2A ag 14.9*, MOR ag counter -0.3 and m5-HT2A ag conf -6.4.
For COc1cc(/C=N/NC(N)=S)cc(Br)c1OCc1ccccc1F the results were CTSL1 counter 5.2, HDAC3 inhib -0.8, HTR2A ag 0.3 and LANA-H2A inh -7.5.
Screening COc1ccc(OC)c(NC(=S)N(CCc2c(C)[nH]c3ccc(C)cc23)Cc2cccs2)c1 returned CTSL1 counter 12.0, HDAC3 inhib 2.6, HTR2A ag 20.1*, LANA-H2A inh -1.5, MOR ag counter -0.6 and m5-HT2A ag conf 3.7.
`O=C(NCCCN1CCN(c2ccccc2F)CC1)C1CC(=O)N(C2CCCC2)C1` (configuration not stated) gave CTSL1 counter 0.4, HDAC3 inhib 0.6, HTR2A ag 16.6*, LANA-H2A inh 3.9, MOR ag counter -0.5 and m5-HT2A ag conf 38.8*.
For CCOC(=O)N1CCN(C(=O)C(NC(=O)c2ccc(C(C)(C)C)cc2)C(C)C)CC1 (configuration not stated) the results were HDAC3 inhib -4.4, HTR2A ag -9.1 and LANA-H2A inh 1.4.
Screening CCc1ccc(S(=O)(=O)/N=C2\C=CC(=O)c3ccccc32)cc1 returned CTSL1 counter -1.5, HDAC3 inhib 3.0 and LANA-H2A inh 2.0.
For CC1(C)CC(NC(=O)c2ccc(Cl)c(S(=O)(=O)N(Cc3ccccc3)c3ccccc3)c2)CC(C)(C)N1 the results were CTSL1 counter 2.2, HDAC3 inhib 1.7 and LANA-H2A inh -1.0.
`O=C(O)c1cccc2c1Cc1cc([N+](=O)[O-])ccc1-2` gave HTR2A ag 15.4*, MOR ag counter 0.2 and m5-HT2A ag conf -1.4.
For COc1ccc(S(=O)(=O)N/N=C\c2ccccc2F)cc1 the results were CTSL1 counter 0.9, HDAC3 inhib -9.5, HTR2A ag 14.7*, LANA-H2A inh 1.5, MOR ag counter -0.8 and m5-HT2A ag conf -4.9.
For O=C(OC1CCCCC1=O)c1cc(S(=O)(=O)N2CCOCC2)ccc1F (configuration not stated) the results were CTSL1 counter -2.9, HDAC3 inhib 0.2, HTR2A ag 15.3*, LANA-H2A inh -2.1, MOR ag counter 1.1* and m5-HT2A ag conf 6.3.
Screening O=C(CSC1=NCCS1)NC(c1ccccc1)c1ccccc1 returned CTSL1 counter -0.4, HDAC3 inhib inconclusive, HTR2A ag 1.7 and LANA-H2A inh 4.0.
CCCCN(CC)C(=O)Cn1ncc2c1-c1cc(C)ccc1OC2 was read as CTSL1 counter 1.3, HDAC3 inhib 4.6, HTR2A ag 16.5*, LANA-H2A inh 1.9, MOR ag counter -0.6 and m5-HT2A ag conf -0.6.
For CCOC(=O)CNC(=O)c1cc(OC)cc(OC)c1 the results were CTSL1 counter -1.4, HDAC3 inhib -1.0, HTR2A ag 5.5 and LANA-H2A inh 3.2.
CC(=O)NC1=C(NC2CCS(=O)(=O)C2)C(=O)c2ccccc2C1=O (configuration not stated) was read as CTSL1 counter 0.8, HDAC3 inhib 7.5, HTR2A ag 0.5 and LANA-H2A inh 3.5.
Cc1ccc(C)c(N(C(=O)CCC(=O)Nc2cc(C)on2)C(C(=O)NC2CCCC2)c2ccco2)c1 (configuration not stated) was read as CTSL1 counter 0.0, HDAC3 inhib -2.6, HTR2A ag 17.1*, LANA-H2A inh -3.5, MOR ag counter -0.4 and m5-HT2A ag conf 0.5.
`CC1CCCCC1NC(=O)COC(=O)c1cccn1C` (configuration not stated) gave HDAC3 inhib -4.1, HTR2A ag 15.4*, LANA-H2A inh 0.0, MOR ag counter -0.5 and m5-HT2A ag conf -5.0.
Screening O=C(CSc1nc2ccc(Nc3nc(N4CCOCC4)nc(N4CCOCC4)n3)cc2s1)N1CCOCC1 returned CTSL1 counter -0.7, HDAC3 inhib 6.1, HTR2A ag 14.5*, LANA-H2A inh 1.0, MOR ag counter -0.5 and m5-HT2A ag conf -3.1.
